In PubChem BioAssay (Tox21):
Inconclusive results are not listed. Activity calls are given as the source filed them. The call rests on the fitted dose curve.

How the values were obtained:
[1] = target: Acetylcholinesterase (Homo sapiens) (UniProt P22303); assay: Acetylcholinesterase (AChE) small molecule antagonists: colormetric cell-based qHTS assay (AID 1347395); settings: SH-SY5Y cells AChE activity, colorimetric (Ellman); series mostly up to 115 µM; further: nearly all actives have a fitted effect of over 30% in size
Procedure, shortened: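 Quantitative HTS in attached SH-SY5Y cells: 30 min compound exposure, then 90 min with acetylthiocholine and DTNB at 37 C; colour from thiocholine reports AChE activity.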

[2] = target: Acetylcholinesterase (Homo sapiens) (UniProt P22303); assay: Acetylcholinesterase (AChE) small molecule antagonists: enzyme-based qHTS assay (AID 1347397); settings: Potency: AChE enzyme activity inhibition; outcome: AChE enzyme activity inhibition; series mostly up to 115 µM; further: nearly all actives have a fitted effect of over 55% in size
Procedure, shortened: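 Colorimetric DTNB readout of acetylthiocholine hydrolysis, 10 min at room temperature, after 30 min room-temperature exposure of 50 mU/mL recombinant human enzyme to compound; DMSO vehicle control.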

[3] = target: Acetylcholinesterase (Homo sapiens) (UniProt P22303); assay: Acetylcholinesterase (AChE) small molecule antagonists: fluorescence cell-based qHTS assay (AID 1347398); settings: SH-SY5Y cells; Potency: AChE activity; outcome: AChE activity; series mostly up to 115 µM; further: nearly all actives have a fitted effect of over 50% in size
Procedure, shortened: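 Cellular AChE activity read as thiocholine from acetylthiocholine hydrolysis, detected by Thiolite Green fluorescence at 490/520 nm after 40 min at room temperature. Compounds were pre-incubated 30 min at 37 C on adherent SH-SY5Y cells.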

[4] = target: Acetylcholinesterase (Homo sapiens) (UniProt P22303); assay: Acetylcholinesterase (AChE) small molecule antagonists: enzyme-based qHTS assay with human liver microsomes (AID 1347399); settings: Potency: qHTS inhibition; outcome: qHTS inhibition; series mostly up to 115 µM; further: nearly all actives have a fitted effect of over 60% in size
Procedure, shortened: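 Recombinant human AChE (50 mU/mL in the enzyme mix) and human liver microsomes (0.25 mg/mL final) were preincubated with compound and NADPH (0.25 mg/mL final) for 30 min at 37 C. Acetylthiocholine/DTNB was then added; thiocholine was read colorimetrically after 10 min at room temperature.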

Measured: Potency

Chain of Acetylcholinesterase (Homo sapiens) (P22303 whole entry, looked up): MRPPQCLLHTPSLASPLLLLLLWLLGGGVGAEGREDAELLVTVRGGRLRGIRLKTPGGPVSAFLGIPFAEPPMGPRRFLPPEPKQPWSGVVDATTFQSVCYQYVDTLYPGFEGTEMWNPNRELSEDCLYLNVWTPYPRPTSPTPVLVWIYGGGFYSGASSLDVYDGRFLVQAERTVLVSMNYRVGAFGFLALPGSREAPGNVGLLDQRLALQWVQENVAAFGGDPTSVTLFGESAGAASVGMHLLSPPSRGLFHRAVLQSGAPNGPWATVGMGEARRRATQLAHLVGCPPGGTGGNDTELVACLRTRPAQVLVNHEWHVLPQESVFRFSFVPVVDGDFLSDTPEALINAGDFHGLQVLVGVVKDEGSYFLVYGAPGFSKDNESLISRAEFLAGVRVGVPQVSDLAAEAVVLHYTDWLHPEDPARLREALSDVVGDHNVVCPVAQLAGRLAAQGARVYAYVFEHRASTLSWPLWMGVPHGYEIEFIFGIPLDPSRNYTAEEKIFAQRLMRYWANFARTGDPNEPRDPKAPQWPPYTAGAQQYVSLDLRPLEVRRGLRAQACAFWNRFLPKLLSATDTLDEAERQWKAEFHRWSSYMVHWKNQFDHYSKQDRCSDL

O=C(Cl)c1cccc([N+](=O)[O-])c1
inactive: all assays above

c1ccc2occc2c1
inactive: all assays above

O=C(c1ccccc1)C1CCC1
inactive: all assays above

OC1CCCCC1c1ccccc1 (stereo not given)
inactive: all assays above

Cc1ccc2c(Br)cc(Br)c(O)c2n1
inactive: all assays above

OCCCc1cccnc1
inactive: all assays above

CC(CCc1ccc2c(c1)OCO2)NN (stereo not given)
inactive: all assays above

CCOC(=O)[C@@H](C)Oc1ccc(Oc2nc3ccc(Cl)cc3o2)cc1
inactive: all assays above

OC[C@@H](O)[C@@H](O)CO
inactive: all assays above

CCC1(C)C(=O)N(Cl)C(=O)N1Cl (stereo not given)
inactive: all assays above

O=S(O)CO
inactive: all assays above

CCCCNc1ccc(C(=O)OCCOCCOCCOCCOCCOCCOCCOCCOCCOC)cc1
inactive: all assays above

Clc1ccccc1-c1nc(-c2ccncc2)no1
inactive: all assays above

Clc1cc(Cl)cc(Cl)c1
inactive: all assays above

C=Cc1ccc(S(=O)(=O)O)cc1
inactive: all assays above

CC(C)COC(=O)CC(C(=O)OCC(C)C)S(=O)(=O)O (stereo not given)
inactive: all assays above

C1=CCC(c2ccccc2)CC1 (stereo not given)
inactive: all assays above

Nc1c(Br)cc([N+](=O)[O-])cc1Br
inactive: all assays above

Nc1ncnc2c1ncn2[C@H]1CC[C@@H](CO)O1
inactive: all assays above

Cc1cc(OI)c(C(C)C)cc1-c1cc(C(C)C)c(OI)cc1C
inactive: all assays above

CC1(CO)CN(c2ccccc2)NC1=O (stereo not given)
inactive: all assays above

c1ccc(CN(CC2=NCCN2)c2ccccc2)cc1
inactive: all assays above

CC[C@H](NC(=O)c1cc(F)ccc1NS(=O)(=O)c1cccc2cccnc12)c1ccccc1
inactive: all assays above

COC(=O)c1ccc(NC(C)=O)cc1OC
inactive: all assays above

O=C(O)c1ccc(O)c(O)c1
inactive: all assays above

C=C(C)CS(=O)(=O)O
inactive: all assays above

C=COCCCC
inactive: all assays above

OCCC(F)(F)C(F)(F)C(F)(F)C(F)(F)C(F)(F)C(F)(F)F
inactive: all assays above

CCOc1ncc(F)c(=O)[nH]1
inactive: all assays above

C[C@@H](c1ncncc1F)C(O)(Cn1cncn1)c1ccc(F)cc1F (stereo not given in full)
inactive: all assays above

c1ccc2cc3c4ccccc4c4ccccc4c3cc2c1
inactive: all assays above

CC(C)CCOC(=O)c1ccc(N(C)C)cc1
inactive: all assays above

O=C1CCCN1CCO
inactive: all assays above

CCOC(=O)c1ccccc1
inactive: all assays above

FC1(F)C(F)(F)C(F)(F)C2(F)C(F)(F)C(F)(F)C(F)(F)C(F)(F)C2(F)C1(F)F (stereo not given)
inactive: all assays above
